Test results from publication PMC4552634, “A New Set of Chemical Starting Points with Plasmodium falciparum Transmission-Blocking Potential for Antimalarial Drug Discovery” (PLoS ONE, 2015).
In all, about 13,000 compounds went through this assay and about 3,200 (25%) showed an effect of 50% or more. This is one part of the list.

The compounds below were run on P. falciparum stage V gametocytes. Settings: 48 h, 5 µM; inhibitor.
Parameters: BacTiter-Glo ATP luminescence viability of purified stage V gametocytes in 384-well plates, per cent inhibition versus DMSO

Structure (SMILES) | % Inhibition [%]
COc1cc(CN2CCC(C(=O)Nc3ccc(-c4cccc(C)c4)cc3)CC2)ccc1O [TCMDC-124633] | 46.38
CC(C)[C@H](NC(=O)c1ccc(O)c(-c2ccc(Cl)c(Cl)c2)c1)C(=O)NCCN(C)C [TCMDC-140863] | 10.43
CC(C)C[C@@H](/C=N/N1CCOC1=O)NC(=O)[C@H](CC(C)C)NC(=O)c1ccc(F)cc1 [TCMDC-136186] | -17.2
Cc1ccccc1C1CCN(C2CCC(NC(=O)c3ccc4c(c3)-c3nocc3C(C)O4)CC2)CC1 (stereo not drawn) [TCMDC-134101] | -36.23
O=C(/C=C/c1ccc(Cl)c(Cl)c1)N1CCC(CCN2CCC(c3c[nH]c4cc5c(cc34)OCO5)CC2)CC1 [TCMDC-139836] | 55.11
Cc1cc(Nc2ccc3c(c2)CCC3)n2ncnc2n1 [TCMDC-123574] | 8.317
COc1ccc2nc(C)cc(NN=Cc3cc(C)ccc3O)c2c1 [TCMDC-124232] | 86.79
CCC[C@@H]([C@@H](CC1CCC(C)CC1)C(=O)N[C@@H](CO)C(=O)Nc1nccs1)N(O)C=O (stereo partly drawn) [TCMDC-138150] | 0.01446
CCCCCCCN(Cc1ccc(OC(C)(C)C(=O)OCC)cc1)C(=O)Cc1ccc(F)cc1F [TCMDC-131920] | 13.51
Cc1nc2nc(N)nc(N)c2c(C)c1Cc1cccc(C#N)c1 [TCMDC-137646] | -13.13
Cc1nc(-c2cccc(C(=O)N(Cc3cncn3Cc3cccc(C(F)(F)F)c3)CC3CC3)c2)cs1 [TCMDC-132462] | -20.16
O=C(Nc1ccc(-c2cccc(-c3nc4ccc(C(F)(F)F)cc4[nH]3)c2)cc1)c1ccc(=O)[nH]n1 [TCMDC-137032] | 18.19
Nc1nccc2ccc(-c3cccc(OCc4ccccc4)c3)cc12 [TCMDC-133430] | 24.46
Cc1cc(N2CCCCC2)nc2ccc(NC(=O)c3cc(=O)c4ccccc4o3)cc12 [TCMDC-123602] | 13.04
COc1ccc2nccc([C@@H](O)CN3CCC(NC(=O)c4ccc(-c5ccc(C#N)cc5)cc4)CC3)c2c1 [TCMDC-141001] | 7.804
CCCCCCCN1CCC(CC(=O)Nc2ccnc3ccc(OC)cc23)CC1 [TCMDC-139181] | 71.31
NC(=O)N1CCN(Cc2ccc(Br)cc2)CC1 [TCMDC-137933] | 4.957
Cc1cc(O)c(CN(C)Cc2ccc3c(c2)OCO3)cc1C(C)C [TCMDC-124881] | 27
CC(CCON1C(N)=NC(N)=NC1(C)C)c1ccc(Cl)c(Cl)c1 (stereo not drawn) [TCMDC-123922] | 56.56
O=C(N[C@H]1CCN(Cc2ccc(OCCN3CCCC3)c3ccccc23)C1)c1ccc(Cl)c(Cl)c1 [TCMDC-140268] | 76.23
